Results as given in PubChem BioAssay AID1508601 (ICCB-Longwood Screening Facility, Harvard Medical School, 2020).
Hit rate of the full screen: of about 5,700 compounds, about 85 (1%) were called active. No stated cut-off is given here; in the data, active means p53-positive nuclei above about 36% (passing the limit was not always enough); inactive means the rest. What follows is part of a selection rich in actives, with near analogues and random picks from the rest.

Experiments:
[1] = p53 stabilisation in HPV-positive human cells, imaging, p53-positive nuclei imaging, 24 h, 48 h (AID 1508601); conditions: 24/48 h
[2] = target: Cellular tumor antigen p53 (Homo sapiens) (UniProt P04637); test: as above; conditions: 24/48 h, stronger effect = higher value
[3] = measured here: cell number at 24 h, Library stock concentration: 10 mM
[4] = measured here: cell number at 48 h, Library stock concentration: 10 mM
[5] = Library stock concentration: 10 mM
[6] = measured here: p53 positive nuclei at 24 h, Library stock concentration: 10 mM
[7] = measured here: cell number at 24 h, concentration not given here
[8] = measured here: cell number at 48 h, concentration not given here
[9] = measured here: p53 positive nuclei at 24 h, concentration not given here

Cellular tumor antigen p53 (Homo sapiens), sequence (P04637 whole entry, looked up): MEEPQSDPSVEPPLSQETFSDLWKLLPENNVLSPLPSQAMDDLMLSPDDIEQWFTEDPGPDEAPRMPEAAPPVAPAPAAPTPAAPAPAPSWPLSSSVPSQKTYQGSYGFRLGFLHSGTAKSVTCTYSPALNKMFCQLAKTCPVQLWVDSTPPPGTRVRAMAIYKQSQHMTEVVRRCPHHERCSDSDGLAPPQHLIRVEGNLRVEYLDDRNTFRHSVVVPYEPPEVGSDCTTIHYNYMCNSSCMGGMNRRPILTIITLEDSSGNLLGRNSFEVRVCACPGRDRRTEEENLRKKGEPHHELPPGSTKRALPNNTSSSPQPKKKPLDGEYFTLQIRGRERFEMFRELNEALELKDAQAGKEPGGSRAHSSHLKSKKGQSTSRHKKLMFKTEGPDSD

CCn1cnc2c(Nc3cccc(Cl)c3)nc(NC3CCCCC3N)nc21 (stereo not given)
nuclei count, normalised ([1]; measured here: cell number at 24 h, Library stock concentration: 80 uM): 108% | nuclei count, normalised ([1]; measured here: cell number at 24 h, Library stock concentration: 400 uM): 103% | nuclei count, normalised ([1]; measured here: cell number at 24 h, Library stock concentration: 2 mM): 91.4% | nuclei count, normalised [1, 3]: 32.2% | nuclei count, normalised ([1]; measured here: cell number at 48 h, Library stock concentration: 80 uM): 110% | nuclei count, normalised ([1]; measured here: cell number at 48 h, Library stock concentration: 400 uM): 104% | nuclei count, normalised ([1]; measured here: cell number at 48 h, Library stock concentration: 2 mM): 98.2% | nuclei count, normalised [1, 4]: 21.9% | p53-positive nuclei, normalised ([2]; Library stock concentration: 80 uM): -0.102% (inactive) | p53-positive nuclei, normalised ([2]; Library stock concentration: 400 uM): -0.0205% (inactive) | p53-positive nuclei, normalised ([2]; Library stock concentration: 2 mM): 0.0322% (inactive) | p53-positive nuclei, normalised [2, 5]: 61.8% (active) | p53-positive nuclei, normalised ([2]; measured here: p53 positive nuclei at 24 h, Library stock concentration: 80 uM): 0.0806% | p53-positive nuclei, normalised ([2]; measured here: p53 positive nuclei at 24 h, Library stock concentration: 400 uM): 0.000598% | p53-positive nuclei, normalised ([2]; measured here: p53 positive nuclei at 24 h, Library stock concentration: 2 mM): 0.126% | p53-positive nuclei, normalised [2, 6]: 48.5%

CCCCCCCCCCCCCCCCOC[C@H](COP(=O)([O-])OCC[N+](C)(C)C)OC(C)=O
nuclei count, normalised [1, 7]: 107% | nuclei count, normalised [1, 8]: 107% | p53-positive nuclei, normalised ([2]; concentration not given here): -0.0025% (inactive) | p53-positive nuclei, normalised [2, 9]: -0.0227%

CCCCC/C=C\C/C=C\C/C=C\C/C=C\CCCC(=O)NC(CO)CO
nuclei count, normalised [1, 7]: 103% | nuclei count, normalised [1, 8]: 109% | p53-positive nuclei, normalised ([2]; concentration not given here): 0.067% (inactive) | p53-positive nuclei, normalised [2, 9]: -0.135%

CC1CN(Cc2ccc(F)cc2)CCN1C(=O)COc1ccc(Cl)cc1NC(N)=O (stereo not given)
nuclei count, normalised ([1]; measured here: cell number at 24 h, Library stock concentration: 46 uM): 113% | nuclei count, normalised ([1]; measured here: cell number at 24 h, Library stock concentration: 278 uM): 111% | nuclei count, normalised ([1]; measured here: cell number at 24 h, Library stock concentration: 1.67 mM): 113% | nuclei count, normalised [1, 3]: 116% | nuclei count, normalised ([1]; measured here: cell number at 48 h, Library stock concentration: 46 uM): 112% | nuclei count, normalised ([1]; measured here: cell number at 48 h, Library stock concentration: 278 uM): 110% | nuclei count, normalised ([1]; measured here: cell number at 48 h, Library stock concentration: 1.67 mM): 112% | nuclei count, normalised [1, 4]: 112% | p53-positive nuclei, normalised ([2]; Library stock concentration: 46 uM): -0.174% (inactive) | p53-positive nuclei, normalised ([2]; Library stock concentration: 278 uM): -0.135% (inactive) | p53-positive nuclei, normalised ([2]; Library stock concentration: 1.67 mM): -0.0557% (inactive) | p53-positive nuclei, normalised [2, 5]: -0.323% (inactive) | p53-positive nuclei, normalised ([2]; measured here: p53 positive nuclei at 24 h, Library stock concentration: 46 uM): 0.0345% | p53-positive nuclei, normalised ([2]; measured here: p53 positive nuclei at 24 h, Library stock concentration: 278 uM): -0.0826% | p53-positive nuclei, normalised ([2]; measured here: p53 positive nuclei at 24 h, Library stock concentration: 1.67 mM): -0.151% | p53-positive nuclei, normalised [2, 6]: 0.0332%
